Bioassay records: PubChem BioAssay, several laboratories
A selection: hits, their analogues and other compounds. The true share with any hit is near 4.7%.
ATG4B inh: ATG4B protease inhibitors, primary screen, biochemical, fluorescence, uHTS. Cysteine protease ATG4B (Homo sapiens), Q9Y4P1. ATG4B cleavage of LC3-PLA2, NBD-HPC fluorescence, 1 h. inhibition, % at 8.33 µM. 0.51% of 340,000 active; in the data active = inhibition above about 40%
Target sequence (Q9Y4P1 whole entry, looked up): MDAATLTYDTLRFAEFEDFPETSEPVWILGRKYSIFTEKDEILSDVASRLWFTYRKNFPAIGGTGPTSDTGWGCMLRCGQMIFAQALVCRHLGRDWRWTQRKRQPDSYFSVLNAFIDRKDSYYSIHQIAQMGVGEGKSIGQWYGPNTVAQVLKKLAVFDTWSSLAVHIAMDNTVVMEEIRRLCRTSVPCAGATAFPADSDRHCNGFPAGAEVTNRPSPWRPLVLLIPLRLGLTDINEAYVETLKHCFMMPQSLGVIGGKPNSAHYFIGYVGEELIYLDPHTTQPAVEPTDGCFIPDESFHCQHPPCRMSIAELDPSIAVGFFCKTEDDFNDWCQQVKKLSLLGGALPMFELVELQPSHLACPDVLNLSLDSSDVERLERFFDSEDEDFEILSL
PfHsp90 set2: growth inhibition of PfHsp90-expressing yeast, primary screen, antimalarial PfHsp90 inhibitor project, S. cerevisiae, BacTiter-Glo luminescence, single point, set 2; BacTiter-Glo ATP, 48 h; yeast lacking PDR1 and PDR3 efflux regulators; inhibition, % at 9.4 µM; 0.32% of 310,000 active; AID 504621, 2011;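 active = every replicate shows inhibition above about 80%, whatever the replicate mean, limit read from the data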
tim10-1 inh: growth inhibitors of tim10-1 mutant yeast, primary screen, luminescence, uHTS. S. cerevisiae tim10-1 ts strain growth, BacTiter-Glo, 24 h. inhibition, % at 20 µM. 2.2% of 330,000 active;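 active = inhibition of at least 40%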;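 note: mutant grown at 25 °C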
tim23-1 inh: growth inhibitors of tim23-1 mutant yeast, primary screen, luminescence, uHTS | S. cerevisiae tim23-1 growth, BacTiter-Glo luminescence, 24 h | inhibition, % at 20 µM | 1.3% of 330,000 active;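 active = growth inhibition of the mutant yeast at or above 50%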;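 note: temperature-sensitive mutant grown at 25 °C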
SKKanGAS inh: S. pyogenes SKKanGAS growth inhibitors in kanamycin, primary screen, streptokinase expression inhibitor project, SKKanGAS strain, BacTiter-Glo luminescence; 6 h; inhibition, % at 7.5 µM; 1.3% of 300,000 active;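 active = mean replicate score, as percent of positive control median, at least 50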;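 note: strain carries kanamycin resistance gene driven by streptokinase promoter and grows in 40 µg/ml kanamycin; loss of luminescence reflects streptokinase promoter inhibition or plain growth inhibition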
TIM10 inh: growth inhibitors of isogenic TIM10 control yeast, primary screen, counter-screen for tim10-1 yeast inhibitor project, luminescence, uHTS. 1.4% of 330,000 active. S. cerevisiae TIM10 strain growth, BacTiter-Glo luminescence, 24 h. inhibition, % at 10 µM;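 active = inhibition of 40% or more at the single tested concentration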;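 note: wild-type TIM10 isogenic control strain grown at permissive 25 °C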
A number is an active result; - = inactive; . = no result shown.

SMILES	ATG4B inh	PfHsp90 set2	tim10-1 inh	tim23-1 inh	SKKanGAS inh	TIM10 inh
Nc1ccc(-c2ccc(N)cc2C(F)(F)F)c(C(F)(F)F)c1	-	-	-	-	60	-
CCc1ccc(NC2=NCC(c3ccccc3)S2)cc1 (stereo not given)	-	.	-	-	94	-
COc1cc(OC)cc(C(=O)NC(=S)Nc2ccc3c4c(cccc24)CC3)c1	-	.	-	-	-	-
C=CCc1c(C)nc(-c2ccccc2)nc1N/N=C(\C)c1ccccc1	-	-	-	-	-	-
CCN(CC)c1ccc(N=Cc2ccccc2[N+](=O)[O-])cc1	55	-	-	-	-	-
CNC(=O)c1ccsc1NC(=O)c1ccccc1	-	-	-	-	-	-
C(=N\Nc1nc(N2CCCCCC2)nc(N2CCCCCC2)n1)/c1ccccc1	-	-	-	-	69	-
C/C(=N/NC(=O)c1cc(-c2ccccc2)nc2c(Cl)cccc12)c1cccnc1	-	-	-	-	90	-
O=C(NN1CCOCC1)c1cc(-c2cccs2)nc2ccccc12	-	-	-	-	-	-
NS(=O)(=O)c1ccc(N2N=C(c3ccc(Br)cc3)CC2c2ccc(F)cc2)cc1 (stereo not given)	-	-	-	-	71.6	-
CCCN(CCC)S(=O)(=O)c1ccc(C(=O)Nc2nnc(COC)o2)cc1	-	-	-	-	68.7	-
C/C(=N\NC(=O)COc1ccccc1-c1ccccc1)c1ccc(O)cc1O	-	-	-	-	86.4	-
COCCCNc1ccc([N+](=O)[O-])cc1C(=O)Nc1cccc(C)n1	-	.	-	-	-	-
COc1cc(OC)c(OC)cc1/C=C1\CC(C)C/C(=C\c2cc(OC)c(OC)cc2OC)C1=O (stereo not given)	-	-	.	.	56	.
CCSC1=C(C#N)C(c2ccc(C)o2)CC(=O)N1 (stereo not given)	-	-	-	-	-	-
O=C(NCCc1ccccc1)C1CCN(C(=O)Nc2ccccc2)CC1	-	.	-	-	-	-
CCN1C2=C(C(=O)CCC2)C(c2ccc(O)c(Br)c2)C2=C1CCCC2=O	-	-	-	-	-	-
N/C(=N\OC(=O)c1ccc(Cl)c(Cl)c1)c1ccccn1	-	-	-	-	-	-
COc1ccccc1C(=O)Nc1sc(C(=O)N2CCCC2)c(C)c1C#N	-	-	-	-	-	-
Cc1cc(C)n(-c2nnc(NCc3ccc(Cl)cc3)nn2)n1	-	-	-	-	-	-
Fc1ccc(/C=C\c2nccc3c2[nH]c2ccccc23)cc1	-	-	-	-	-	-
COC(=O)C(NC(=O)CCc1nnc2ccc(N3CCCCC3)nn12)C(C)C (stereo not given)	-	-	-	-	-	-
O=C(Nc1ccc(-c2cccc(F)c2)cc1)C1CCCN(Cc2ccccn2)C1 (stereo not given)	-	-	-	-	52	-
COc1ccc(C(=O)NC(=S)NNC(=O)[C@H]2C[C@@H]2c2ccccc2)cc1OC	-	-	-	-	102.2	-
O=C(CS(=O)(=O)c1ccccc1)NCc1ccco1	-	.	-	-	.	-
SMILES	ATG4B inh	PfHsp90 set2	tim10-1 inh	tim23-1 inh	SKKanGAS inh	TIM10 inh
COc1ccc(S(=O)(=O)NCC2CCCN(Cc3ccc(OC)cc3F)C2)cc1 (stereo not given)	-	-	-	-	81.7	-
O=[N+]([O-])c1cccc(/C=N/Nc2nc(N3CCCCC3)nc(N3CCCCC3)n2)c1	-	-	-	-	52	-
CC1CC(=O)c2c(cc3c(-c4c(O)cc(O)c5c(O)c6c(cc45)OC(C)CC6=O)c(O)cc(O)c3c2O)O1 (stereo not given)	-	-	-	-	107	-
Fc1ccc2c(c1)C1C=CCC1C(c1cc3c(cc1Br)OCO3)N2 (stereo not given)	-	-	-	-	73	-
O=C(NC(=S)NNC(=O)[C@H]1C[C@@H]1c1ccccc1)c1ccc(F)cc1	-	-	-	-	82	-
CC1CCCN(c2ccc(C(=O)Nc3nnc(C4CC4)s3)cc2[N+](=O)[O-])C1 (stereo not given)	-	-	-	-	-	-
Cc1cc(C)n(-c2ncnc3sc4c(c23)CC(C)CC4)n1 (stereo not given)	-	-	-	-	-	-
Cc1ccc(C(=O)CSc2nc(C)cc(C)c2C(N)=O)cc1	-	-	-	-	.	-
COc1ccc(OCC(=O)NNC(=S)NC(=O)C2CC2)cc1	-	-	-	-	63	-
Cc1ccc(C)c(SCC(=O)Nc2nnc(-c3ccccc3)o2)c1	-	-	-	-	81.7	-
Cc1ccc2cc(CCNC(=O)c3ccc4c(c3)OCO4)c(=O)[nH]c2c1C	-	-	-	-	-	-
O=C(NC(CSCc1ccccc1)C(=O)N/N=C/c1ccc(O)cc1O)c1ccc([N+](=O)[O-])cc1 (stereo not given)	-	-	-	-	70.7	-
O=C(/C=C/c1ccc(F)cc1)NC(=S)NNC(=O)[C@H]1C[C@@H]1c1ccccc1	-	-	-	-	85	-
COCCNC(=O)c1ccc(CS(=O)(=O)c2ccccc2C)o1	-	-	-	-	-	-
CCc1nnc(NC(=O)c2ccc(S(=O)(=O)N(CC(C)C)CC(C)C)cc2)o1	-	-	-	-	.	-
COCc1ccc(O)c2ncccc12	-	-	-	-	61	-
CCOC(=O)c1[nH]c2ccc(C)cc2c1N	-	-	-	-	-	-
O=C(NNC(=S)NC(=O)c1cccc([N+](=O)[O-])c1)c1ccc(Br)cc1	-	-	-	-	67.7	-
Fc1cccc2sc(Nc3nnc(-c4ccccc4)o3)nc12	-	-	-	-	87.4	-
Nc1nc(NCCOCCO)nc(N2CCCCCC2)c1[N+](=O)[O-]	-	-	-	-	76.8	-
COc1ccc(-c2nnc(SCC(=O)/C(C#N)=C(\C)N)o2)cc1	-	.	-	-	-	-
COc1ccccc1NC(=O)Nc1nc(CC(=O)N2CCN(c3ccccc3OC)CC2)cs1	-	.	-	-	58.9	-
Cc1ccc(-c2csc3ncn(CC#N)c(=O)c23)cc1C	-	-	-	-	52	-
COC(c1ccccc1)c1nnc(CCC(=O)N2CCCCCCC2)o1 (stereo not given)	-	-	-	-	-	-
CC1(C)Cc2c(sc(NC(=O)c3ccco3)c2C#N)CO1	-	-	-	-	-	-
SMILES	ATG4B inh	PfHsp90 set2	tim10-1 inh	tim23-1 inh	SKKanGAS inh	TIM10 inh
Cc1onc(-c2ccccc2)c1C(=O)NC(=S)NNC(=O)c1ccco1	-	-	-	-	77.7	-
CCCCC(=O)O[C@H]1CC[C@H]2[C@@H]3CCc4cc(O)ccc4[C@H]3CC[C@]12C	-	-	-	-	89.4	-
COc1ccc(/C=C2\Sc3ccc(C(=O)NCCCN4CCCC4)cc3N(C)C2=O)cc1OC	-	-	-	-	-	-
COc1ccc(/C=C/C(=O)NC(=S)NNC(=O)c2cccnc2)cc1OC	-	-	-	-	-	-
COc1cc(C)c(Br)cc1S(=O)(=O)NCc1ccncc1	-	-	-	-	-	-
CC(=O)N1CCN(c2nc(C)nc3sc4c(c23)CCC(C)C4)CC1 (stereo not given)	-	.	-	-	-	-
O=C1c2ccccc2C2=Nc3ccccc3SC(c3cccc(F)c3)C12 (stereo not given)	-	-	-	-	79	-
